Measurements: PubChem BioAssay (NCI)
The panel holds about 83,000 compounds, 20% with a hit somewhere; the sample as a whole holds those more often.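 Each cell line was grown in a 96-well plate and treated with one concentration of compound for 48 hours. Values below 10 were considered active.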 A number with no mark means an inactive call. Activity calls are given as the source filed them.

Columns and labels:
Experiment in all cases: NCI-60 one-dose screen, 48 h (100 = growth as untreated, 0 = no growth, -100 = all killed)
Conditions in all cases: 10 µM unless noted
NCI-H23 lung = system: NCI-H23 lung
NCI-H226 lung = system: NCI-H226 lung
NCI-H322M lung = system: NCI-H322M lung
HOP-62 NSCLC = system: HOP-62 NSCLC
NCI-H460 lung = system: NCI-H460 lung
HOP-92 NSCLC = system: HOP-92 NSCLC
NCI-H522 lung = system: NCI-H522 lung
A549/ATCC NSCLC = system: A549/ATCC NSCLC
786-0 renal = system: 786-0 renal
COLO 205 colon = system: COLO 205 colon
DU-145 prostate = system: DU-145 prostate
K-562 leukemia = system: K-562 leukemia
MALME-3M melanoma = system: MALME-3M melanoma
MDA-MB-231 breast = system: MDA-MB-231 breast
RXF 393 renal = system: RXF 393 renal
SF-268 CNS = system: SF-268 CNS
SF-295 CNS = system: SF-295 CNS
SF-539 CNS = system: SF-539 CNS
UACC-257 melanoma = system: UACC-257 melanoma
M14 melanoma = system: M14 melanoma

Row | Structure (SMILES) | growth (NCI-H23 lung) [%] | growth (NCI-H226 lung) [%] | growth (NCI-H322M lung) [%] | growth (HOP-62 NSCLC) [%] | growth (NCI-H460 lung) | growth (HOP-92 NSCLC) | growth (NCI-H522 lung) [%] | growth (A549/ATCC NSCLC) [%] | growth (786-0 renal) | growth (COLO 205 colon) | growth (DU-145 prostate) [%] | growth (K-562 leukemia) | growth (MALME-3M melanoma) [%] | growth (MDA-MB-231 breast) [%] | growth (RXF 393 renal) | growth (SF-268 CNS) [%] | growth (SF-295 CNS) | growth (SF-539 CNS) | growth (UACC-257 melanoma) [%] | growth (M14 melanoma)
1 | CNCCCC12CCC(c3ccccc31)c1ccccc12 | 92.1 | 107 | 92 | 82.9 | 97.3% | 48.5% | 88.8 | 90.1 | 65.7% | 7.78% (active) | 103 | 80.6% | 82.6 | 80.2 | 61.7% | 92.5 | 100% | 99.2% | 95.9 | 80.4%
2 | CCN(CC)S(=O)(=O)c1ccc(NC(=O)CSc2nnc(C)n2-c2ccccc2)cc1 | 97.6 | 95.3 | 113 | 104 | 115% | 76.9% | 85.3 | 109 | 109% | 112% | 120 | 88.5% | 132 | 108 | 110% | 97.7 | 115% | 101% | 95.4 | 116%
3 | O=C(CCc1nnc(-c2c(Cl)cccc2Cl)o1)c1nc2ccccc2[nH]1 | 61.9 | 83.7 | 76 | 71.6 | 77.3% | 6.67% (active) | 49.8 | 69.7 | 73.8% | 62.6% | 82.2 | 2.22% (active) | 79.3 | 38.3 | 81.5% | 68.1 | 59.5% | 95.2% | 78.6 | 55.8%
4 | CCCSc1nc2ccc(C)cc2cc1/C=[N+](\[O-])c1ccccc1 | 42.1 | 70.8 | 90.9 | 25.5 | 96.7% | 19.2% | 72.8 | 95.4 | 34.6% | 101% | 42 | 40.4% | 46.2 | 51.1 | 69.4% | 45.5 | 98.8% | 1.38% (active) | 63.3 | 6.91% (active)
5 | Cc1[nH]c(C(=O)Nc2ccc(C(=O)N3CCNCC3)cc2OC(C)C)c(Cl)c1Cl | 90.7 | 97.2 | 86.1 | 88.7 | 2.04% (active) | 43.5% | 94 | 70.2 | 77.6% | -47% (active) | 68.1 | -28.6% (active) | 72.6 | 22.9 | 71.3% | 74.4 | 107% | 80.8% | 101 | 45.5%
6 | CS(=O)(=O)Nc1cc(-c2ccc3ncnc(Nc4cccc(Cl)c4F)c3c2)cnc1Cl | 56.6 | 49.2 | 47.2 | 54.7 | 41.5% | 13.3% | 53.8 | 67.4 | 29.6% | 66.3% | 63 | 53.4% | 18.2 | 13.7 | -24% (active) | 24.2 | 34.7% | 27.8% | 40.1 | 50.1%
7 | COc1cccc(-c2nc(-c3ccc(NC(=O)C(C)C)cc3)[nH]c2-c2ccnc(Br)c2)c1 | 51.3 | 43.5 | 43.7 | 24.1 | 31.8% | 43.4% | 19.5 | 38.8 | -14.1% (active) | 30.1% | 61.4 | 1.17% (active) | 34.4 | 52.3 | -31% (active) | 51.6 | -42.9% (active) | 16% | 52.8 | 40.2%
8 | CCCCn1c(-c2ccc(-c3nc(-c4ccc(Cl)cc4)no3)cc2)nc(-c2ccccc2)c1-c1ccccc1 | 68.2 | 84.2 | 90.4 | 92.4 | 95.6% | 75.4% | 75.2 | 36.3 | 82% | 98.8% | 93.4 | 58.9% | 92 | 79.9 | 101% | 95.5 | 79% | 85.5% | 97.8 | 94.4%
